Source: article PMC5540273 (PLoS ONE, 2017)

Legend:
Details in all cases: concentration: 1 μM, replicates: in singlicate; n = 1
[1] = tested on: TYK2(JH2domain-pseudokinase)
[2] = tested on: TYRO3
[3] = tested on: ULK1
[4] = tested on: ULK2
[5] = tested on: ULK3
[6] = tested on: T1, VEGFR2
T1 construct: gene KDR

[7] = tested on: T2, VPS34
T2 construct: gene PIK3C3

[8] = tested on: VRK2
[9] = tested on: WEE1
[10] = tested on: WEE2
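Further: KINOMEscan kinase panel screen.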

| SMILES | %Inh [1] [%] | %Inh [2] [%] | %Inh [3] [%] | %Inh [4] [%] | %Inh [5] [%] | %Inh [6] [%] | %Inh [7] [%] | %Inh [8] [%] | %Inh [9] [%] | %Inh [10] [%] |
| --- | --- | --- | --- | --- | --- | --- | --- | --- | --- | --- |
| Cc1ccc(NC(=O)c2cccc(N3CCCCC3)c2)cc1-c1ccc(C(=O)NCC2CC2)cc1 [GSK1917008] | 0 | 0 | 37 | 13 | 18 | 6 | 0 | 0 | 0 | 18 |
| COc1cccc2c(-c3ccncc3)c(-c3ccc(F)cc3)nn12 [GW468513] | 67 | 0 | 3 | 0 | 0 | 0 | 10 | 12 | 4 | 0 |
| CC(=O)Nc1cn2nc(Oc3cccc(NC(=O)c4cccc(C(F)(F)F)c4)c3)ccc2n1 | 0 | 33 | 0 | 0 | 0 | 99.4 | 24 | 8 | 21 | 0 |
| Nc1ncc(-c2cn[nH]c2)c2scc(-c3ccc4c(c3)CCN4C(=O)Cc3ccccc3)c12 [GSK2593067] | 16 | 6 | 9 | 0 | 9 | 53 | 33 | 0 | 0 | 12 |
| CC(C)c1nc(-c2cccc(NS(=O)(=O)c3c(F)cccc3F)c2)c(-c2ccnc(Nc3ccc(N4CCOCC4)nc3)n2)s1.Cl [GSK1723980] | 60 | 72 | 22 | 13 | 93.5 | 91 | 0 | 0 | 18 | 0 |
| Cc1cccc(Nc2nc(N[C@H]3CCCC[C@H]3N)ncc2C(N)=O)c1.Cl [GSK986310] | 19 | 21 | 72 | 80 | 43 | 0 | 56 | 0 | 41 | 8 |
| Nc1cccc(-c2ccc3c(N)n[nH]c3c2)c1 [GSK2193613] | 0 | 0 | 6 | 0 | 3 | 0 | 21 | 30 | 5 | 10 |
| CSc1ccc(NC2=C(c3ccc(Cl)cc3)C(=O)NC2=O)cc1 [SB-317658] | 0 | 0 | 19 | 0 | 12 | 0 | 22 | 13 | 5 | 0 |
| CN(c1ccc(NC(=O)N2CCN(CCCN3CCOCC3)CC2)cc1)c1ccnc(Nc2ccc(CS(C)(=O)=O)cc2)n1.Cl [GW830899] | 22 | 8 | 0 | 0 | 0 | 52 | 0 | 0 | 3 | 79 |
| Cc1cc(-c2ccnc(Nc3cccc(C#N)c3)n2)cc(C)c1O [GSK1440913] | 99.4 | 23 | 1 | 0 | 54 | 6 | 70 | 3 | 0 | 2 |
| Cn1cc(-c2cnc(N)c3c(-c4ccc5c(c4)CCN5C(=O)Cc4ccccc4)csc23)cn1 [GSK2593074] | 0 | 63 | 0 | 0 | 0 | 65 | 0 | 0 | 3 | 5 |
| O=C(Nc1n[nH]c2cc(-c3cccs3)ccc12)C1CC1 [SB-731284] | 63 | 0 | 39 | 15 | 7 | 57 | 16 | 0 | 0 | 0 |
| CCNc1nccc(-c2c(-c3ccc(F)cc3)ncn2C2CCN(C)CC2)n1 | 0 | 26 | 0 | 0 | 0 | 0 | 0 | 0 | 0 | 0 |
| Cc1ccccc1CC(=O)N1CCc2cc(-c3cn(C)c4ncnc(N)c34)ccc21 [GSK2603346] | 40 | 0 | 16 | 0 | 19 | 69 | 2 | 0 | 0 | 17 |
| O=C1NC(=O)C(c2ccccc2Cl)=C1Nc1cccc(Cl)c1 [SB-342409] | 29 | 0 | 36 | 0 | 24 | 0 | 0 | 12 | 0 | 6 |
| CC(C)c1nc(-c2ccc(F)c(NS(=O)(=O)c3c(F)cccc3F)c2)c(-c2ccnc(Nc3ccc(N4CCOCC4)nc3)n2)s1 [GSK1804250] | 0 | 86 | 9 | 19 | 50 | 47 | 0 | 11 | 5 | 16 |
| CN(C)CCOc1ccc(-c2cc(-c3ccc(Cl)c(O)c3)c(-c3ccncc3)[nH]2)cc1.Cl.Cl [SB-684387] | 18 | 6 | 6 | 8 | 14 | 21 | 16 | 45 | 7 | 0 |
| Cc1nn2c(=O)cc(N3CCO[C@H](C)C3)nc2n1Cc1cccc(Cl)c1Cl [GSK2373693] | 18 | 15 | 78 | 0 | 14 | 0 | 96.5 | 0 | 0 | 0 |
| O=C(O)C(F)(F)F.O=c1[nH]ccc2nc(N[C@@H]3CCNC3)nc(Nc3ccc4c(c3)S(=O)(=O)CC4)c12 [GSK2181306] | 57 | 2 | 99.9 | 99.5 | 98.6 | 36 | 88 | 89 | 18 | 0 |

| SMILES | %Inh [1] [%] | %Inh [2] [%] | %Inh [3] [%] | %Inh [4] [%] | %Inh [5] [%] | %Inh [6] [%] | %Inh [7] [%] | %Inh [8] [%] | %Inh [9] [%] | %Inh [10] [%] |
| --- | --- | --- | --- | --- | --- | --- | --- | --- | --- | --- |
| Cc1cccc(Nc2nc(NCCN)ncc2C(N)=O)c1 [GSK1292139] | 95.8 | 0 | 64 | 78 | 41 | 3 | 0 | 18 | 0 | 26 |
| Cc1ccc(NC(=O)c2ccnc(N3CCCCC3)c2)cc1-c1ccc(C(=O)NCC2CC2)cc1 [GW775610] | 0 | 0 | 0 | 0 | 0 | 0 | 0 | 100 | 0 | 37 |
| O=C(Nc1n[nH]c2nc(-c3ccccc3)ccc12)C1CC1 [SB-708999] | 29 | 6 | 11 | 3 | 9 | 0 | 14 | 47 | 0 | 0 |
| N#CC1(c2cccc(C(=O)Nc3cccc(Oc4ccc5nc(NC(=O)C6CC6)sc5n4)c3)c2)CC1 | 0 | 53 | 0 | 0 | 0 | 99.7 | 0 | 19 | 0 | 5 |
| COc1cccc(-c2nc(-c3ccccc3)[nH]c2-c2ccncc2)c1 [SB-610250] | 93.1 | 0 | 8 | 0 | 28 | 0 | 0 | 43 | 9 | 0 |
| CCNC(=O)/C=C/c1n[nH]c2cc(Sc3ccccc3C(=O)NC)ccc12 | 0 | 0 | 10 | 36 | 1 | 99.9 | 0 | 14 | 14 | 0 |
| Cl.O=C(Nc1ccc(Oc2ccc3[nH]c(NC(=O)c4ccco4)nc3c2)cc1)Nc1cc(C(F)(F)F)ccc1F [GW683134] | 24 | 42 | 24 | 0 | 32 | 78 | 0 | 15 | 0 | 0 |
| CCn1cnc2c(NCc3ccccc3)ncnc21 [SKF-96418] | 30 | 0 | 0 | 38 | 0 | 0 | 33 | 16 | 0 | 0 |
| Cn1cc(-c2ccc3c(c2)CCN3C(=O)Cc2cc(F)cc(C(F)(F)F)c2)c2c(N)ncnc21 [GSK2635225] | 1 | 0 | 0 | 0 | 0 | 22 | 3 | 0 | 0 | 0 |
| Nc1ncnc2scc(-c3ccc(NC(=O)Cc4cc(F)ccc4F)cc3)c12.O=C(O)C(F)(F)F [SB-731254-M] | 0 | 0 | 11 | 1 | 34 | 80 | 0 | 0 | 0 | 0 |
| Cc1ccc(-c2ccc3occ(-c4ccc(S(C)=O)cc4)c3c2)nn1 (stereo not shown) | 18 | 0 | 0 | 0 | 0 | 0 | 61 | 0 | 0 | 0 |
| COc1cc(Nc2ccnc3cc(-c4ccncc4)ccc23)cc(OC)c1OC.Cl [GW494610] | 18 | 89 | 100 | 0 | 15 | 0 | 0 | 19 | 0 | 18 |
| CN(c1ccc(NC(=O)Nc2cccc(Cl)c2)cc1)c1ccnc(N)n1.Cl [GW830707] | 0 | 0 | 5 | 17 | 0 | 97.4 | 0 | 0 | 4 | 0 |
| COC(=O)Nc1nc2ccc(Oc3ccc(NC(=O)Nc4cc(C(F)(F)F)ccc4F)cc3)cc2[nH]1.Cl [GW654607] | 1 | 66 | 15 | 0 | 58 | 92.3 | 0 | 0 | 31 | 0 |
| COc1cc(Nc2nccc(N3CCC(NC(=O)Nc4ccc5c(c4)OCO5)C3)n2)cc(OC)c1OC (stereo not shown) [GSK1379766] | 52 | 0 | 14 | 14 | 86 | 7 | 0 | 0 | 0 | 0 |
| CCOc1nccc(-c2c(-c3ccc(F)cc3)ncn2C2CCNCC2)n1 [SB-249175] | 36 | 15 | 28 | 34 | 26 | 13 | 24 | 51 | 0 | 18 |
| CCn1c(-c2nonc2N)nc2c(-c3ccccc3)ncc(OCCCN)c21.O=C(O)C(F)(F)F.O=C(O)C(F)(F)F [GSK260205] | 95.2 | 0 | 9 | 0 | 4 | 21 | 0 | 28 | 2 | 8 |
| COc1cc(Nc2nccc(N3CCC(NS(=O)(=O)c4ccc(NC(C)=O)cc4)CC3)n2)cc(OC)c1OC [GSK1379825] | 84 | 76 | 21 | 11 | 97.4 | 0 | 34 | 0 | 75 | 0 |
